Results as given in PubChem BioAssay (NCI).
Compounds without any hit were thinned out: in the full panel of roughly 79,000, 15% have a hit. Cut-off read from the data, not from the text of the source: active = growth inhibition above about 70%; inactive = the rest.

Experiments:
[1] = NCI Yeast Anticancer Drug Screen. Data for the rad50 strain (AID 155);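 note: 0% = growth of vehicle-only cultures of the same strain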; conditions: S. cerevisiae rad50 strain growth inhibition; at 50.0 µM; active compounds read high
Method in brief: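 A DNA repair-deficient yeast mutant serves as the test organism; compound-induced growth inhibition is calculated against vehicle-treated cells.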

[2] = NCI Yeast Anticancer Drug Screen. Data for the mec2-1 strain (AID 157); conditions: S. cerevisiae mec2-1 strain, at 50.0 µM, active compounds read high
Method in brief: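 Strain: mec2-1 (DNA repair/cell cycle alteration). Compound exposure, then growth measured; inhibition expressed relative to vehicle.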

[3] = NCI Yeast Anticancer Drug Screen. Data for the sgs1 mgt1 strain (AID 161);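 note: 0% = growth of cultures given vehicle only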; conditions: S. cerevisiae sgs1 mgt1 strain, at 50.0 µM, active compounds read high
Method in brief: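 Test agents were incubated with a DNA-repair-mutant yeast strain. Growth was then read and compared against vehicle-treated controls.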

[4] = NCI Yeast Anticancer Drug Screen. Data for the cln2 rad14 strain (AID 165);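 note: 0% = growth equal to vehicle treated cultures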; conditions: S. cerevisiae cln2 rad14 strain, at 50.0 µM, active compounds read high
Method in brief: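 Compounds are applied to the cln2 rad14 yeast strain, and growth is then compared with that of vehicle-treated cultures to give inhibition.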

[5] = NCI Yeast Anticancer Drug Screen. Data for the bub3 strain (AID 167); conditions: S. cerevisiae bub3 mutant strain, at 50.0 µM, active compounds read high
Method in brief: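 Inhibition values come from growth of compound-treated mutant yeast normalised to vehicle-treated controls.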

[6] = NCI Yeast Anticancer Drug Screen. Data for the mlh1 rad18 strain (AID 175); conditions: S. cerevisiae mlh1 rad18 strain growth inhibition; at 50.0 µM; active compounds read high
Method in brief: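 Read-out is yeast growth inhibition, calculated against vehicle-only controls. The compound was applied to a strain engineered with DNA damage repair alterations.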

Measured: growth inhibition

C=CCCc1cc(OC)ccc1C(=O)C(C)C
inactive: [1] 4.3% | [2] -17.8% | [3] -20.1% | [4] -20.8% | [5] 0.2% | [6] -12.6%

CCOc1c(Cc2ccccc2)c(=O)n2c3ccccc3n3c(=O)n(C)c(=O)c1c23
inactive: [1] -5.8% | [2] -22.4% | [3] -54.2% | [4] 11.8% | [5] -12.8% | [6] -25%

COc1ccc(C2OC3=Nc4cc(C)c(C)cc4NC3C2=O)cc1OC (stereo not given)
inactive: [1] 15.7% | [2] -6.75% | [3] -6.15% | [4] -1.9% | [5] -23.4% | [6] 1.9%

COC(=O)N1CCc2c([nH]oc2=O)C1
inactive: [1] -6.75% | [2] -5.4% | [3] -4.5% | [4] -13.4% | [5] -0.8% | [6] -3.75%

CN(C=O)/C=C/c1cc(O)ccc1O
inactive: [1] -0.95% | [2] -0.8% | [3] -1.6% | [4] -4.1% | [5] 7.7% | [6] 5.4%

Nc1ccccc1CN1C(=O)CCC1=O
inactive: [1] 0.25% | [2] -6.8% | [3] -12.4% | [4] -14.9% | [5] -10.1% | [6] -14.2%

Cc1cccc(Cl)c1O
inactive: [1] 29.8% | [2] -7.1% | [3] 23.6% | [4] -23.8% | [5] -7.75% | [6] 18.2%

CCOC(=O)C1C(=O)C(=O)N(C)C1c1ccccc1 (stereo not given)
inactive: [1] -2.6% | [2] 16.3% | [3] 8.1% | [4] -49.9% | [5] 2.7% | [6] 8.55%

COc1cc(C(=O)O)c([N+](=O)[O-])c(OC)c1OC
inactive: [1] -12.3% | [2] -6.35% | [3] -18.1% | [4] -11.2% | [5] -29.9% | [6] -7.5%

O=C(CCl)Oc1cccc([N+](=O)[O-])c1
inactive: [1] 0.6% | [2] -11.2% | [3] -7.05% | [4] -8.45% | [5] -17.5% | [6] -20.4%

C/C(=N/O)c1c[n+]([O-])ccn1
inactive: [1] -3.9% | [2] -3.15% | [3] -7.9% | [4] -31.2% | [5] 4.7% | [6] -0.5%

CCN(CC)CCNc1ccc(OC)c2sc3ccccc3c(=O)c12
inactive: [1] 53.6% | [2] 25.4% | [3] 20.9% | [4] -7.85% | [5] 40.4% | [6] 24.6%

CC(/C=N/N(C)C1=NCCCCN1)=N/N(C)C1=NCCCCN1
inactive: [1] 23.9% | [2] 12.7% | [3] 18.5% | [4] -21.6% | [5] -2.5% | [6] 29.4%

CC1CCC(NC(=O)NCCCl)c2ccccc21 (stereo not given)
inactive: [1] -7.05% | [2] -1.3% | [3] -1.8% | [4] -23.8% | [5] -14.2% | [6] -6.65%

O=C(O)c1ccc(Nc2nc3ccccc3nc2C(=O)O)cc1
inactive: [1] -19.2% | [2] -26.8% | [3] -33.2% | [4] 7.05% | [5] -13.2% | [6] -0.9%

CCOC(=O)C(Cc1cccc2ccccc12)(NC(C)=O)C(=O)OCC
inactive: [1] -7.5% | [2] -4.55% | [3] -5.95% | [4] -31.9% | [5] 16.5% | [6] -14.8%

O=S(=O)(c1ccccc1)N1CN(S(=O)(=O)c2ccccc2)CN(S(=O)(=O)c2ccccc2)C1
inactive: [1] 0.95% | [2] -9.35% | [3] 19.5% | [4] 10.6% | [5] 17.9% | [6] 6.35%

C/C=C(\C(=C\C)c1ccc(OC(=O)c2ccccc2)c(C2CCCCC2)c1)c1ccc(O)c(C2CCCCC2)c1
inactive: [1] 49% | [2] 34.5% | [3] 44.9% | [4] 30.4% | [5] 2.95% | [6] 45.8%

O=Cc1ccc(C=O)cc1
inactive: [1] 22.6% | [2] -3.35% | [3] 26.9% | [4] 11.9% | [5] 14.2% | [6] 32.5%

Cc1[nH]c(=O)c2oc3cc4ccccc4cc3c2c1C(=O)O
inactive: [1] -14.6% | [2] -29.9% | [3] -24.1% | [4] -44.1% | [5] -30.7% | [6] -19.1%
